This is a sample that favours compounds with a hit; in the whole collection about 8% have one here.
KB-V1 cytotox: KB-V1 MDR subline cytotoxicity | actives 3.4% (n = 400,000) | KB-V1 MDR cells viability, CellTiter-Glo, 72 h | Potency, µM (series often up to 46.1 µM), hits mostly cytotoxic; also: % is scaled to controls: 0 for no effect and ±100 for the full control effect; nearly all actives have a fitted effect of over 60% in size
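Readout: CellTiter-Glo luminescence, 10 min after addition. Cells: KB-V1 MDR subline, 72 h at 37 degrees C with compound. Analysis: corrected, normalized data fitted to concentration-effect curves.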
HT1080NT lethal: kills 2HG-producing HT-1080-NT fibrosarcoma cells | HT-1080-NT fibrosarcoma viability, CellTiter-Glo ATP luminescence, 48 h | Potency, µM (doses to about 46.1 µM), for the others: at the top dose activity, negative = less viability, most hits filed as cytotoxic | actives 1.6% (n = 360,000);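 also: NT is the 2HG producing partner of a matched IDH1 knockdown line; 0% = DMSO-treated cells and -100% = media-only wells without cells; nearly all actives have a fitted effect of over 55% in size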
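Viability by CellTiter-Glo luminescence after 48 h compound exposure at 37C of HT-1080-NT cells (750/well, RPMI, 5% FBS). % activity scaled between DMSO wells and medium-only wells, then curve-fitted and categorized by curve class.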
KB-3-1 cytotox: KB-3-1 parental cell cytotoxicity; KB-3-1 viability, CellTiter-Glo ATP luminescence, 72 h; Potency, µM (series often up to 46.1 µM), most hits filed as cytotoxic; actives 1.4% (n = 400,000); also: % is scaled to controls: 0 for no effect and ±100 for the full control effect; nearly all actives have a fitted effect of over 60% in size
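Multi-concentration cytotoxicity screen in KB-3-1 cells grown in DMEM lacking phenol red with 10% FBS. After 72 h at 37 °C with compound, ATP-dependent luminescence was recorded.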
HT1080 IDH1KD tx: HT-1080 IDH1 knockdown cell toxicity (counter line); HT-1080 IDH1 knockdown viability, ATP luminescence, 48 h; Potency, µM (top dose mostly 46.1 µM), for inactives: at the highest dose activity, negative = toxicity, most hits filed as cytotoxic; actives 2% (n = 360,000); AID 686971;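 also: 0% = DMSO wells and -100% = cell-free medium wells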
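Luminescent ATP read-out (CellTiter-Glo, 10 min at room temperature) after 48 h compound exposure at 37 °C gave viability of IDH1-knockdown HT-1080 cells. Activity was normalised to DMSO and cell-free wells, then fitted as concentration-response curves.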
MCF10A rereplic: inducers of DNA re-replication in MCF 10A breast cells. AID 624296. Potency, µM (doses to about 46.1 µM), without a hit: at the highest dose activity, positive = re-replication, most hits filed as activators. MCF 10A DNA re-replication, Hoechst nuclear intensity, 48 h. actives 2.9% (n = 350,000); also: % of control where 0% means no effect; nearly all actives have a fitted effect of over 50% in size
SW480 rerep: induces DNA re-replication in SW480 colon adenocarcinoma cells | SW480 DNA re-replication, Hoechst DNA content imaging, 48 h | AID 624297 | Potency, µM (doses to about 46.1 µM), inactives show top-dose re-replication activation, usual class: activators | actives 1.8% (n = 340,000); also: % of control where 0% means no effect; nearly all actives have a fitted effect of over 55% in size
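Image-based read-out: total Hoechst fluorescence of nuclei (405 nm excitation, 500-530 nm emission), with hits raising the fraction of high-intensity nuclei. SW480 colon cells incubated 48 hr with compounds at 37 C.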
* marks the source's active call; other numbers are inactive results; i = inactive; ? = inconclusive; . = no result shown; ! = not confirmed by another sample; [ ] = another dose, or the depositor's remark. Calls follow the shape of the dose curve; as a rule, active = well fitted curve in the direction sought with a large enough effect; inconclusive = small, poorly fitted or top-dose-only effect, or another doubt; inactive = no such curve, though single readings can be large; an effect the other way counts as inactive or inconclusive. Potency is read from the fitted curve at half-maximal effect.

SMILES	KB-V1 cytotox	HT1080NT lethal	KB-3-1 cytotox	HT1080 IDH1KD tx	MCF10A rereplic	SW480 rerep
Cc1ccc(C(=O)NC(=S)Nc2ccccc2N2CCCC2)cc1[N+](=O)[O-]	i	-18%	i	-25%	2.6µM*	0%
COc1cccc(NC(=S)NC(=O)/C=C/c2ccc(F)cc2)c1	i	6%	i	5%	-3%	?
CCOC(=O)c1sc(NC(=O)c2ccc(OC)cc2)nc1C	i	15%	i	21%	-4%	-6%
O=C1OCCN1C(=O)[C@H]1[C@H](c2ccc(Cl)cc2)C(c2ccc(F)cc2)=NN1c1ccc(Br)cc1	i	-27%	i	?	?	21µM*
Cc1ccc(Cn2c(SCC(=O)N3CC(=O)Nc4ccccc43)nc3ccccc3c2=O)cc1	21µM*	-11%	i	?	20%	.
CCOC(=O)C1=C(c2ccccc2)NC(SC)=C(C#N)C1c1cccnc1 (stereo unspecified)	i	-2%	i	-1%	21%	?
Cc1nn(Cc2ccccc2Cl)c(C)c1NC(=O)c1cc(-c2ccc(F)cc2)on1	i	7%	i	-2%	4.1µM*	-4%
Nc1nc2c(-c3ccc(Br)cc3)nnn2c2ccccc12	i	-2%	i	-4%	5.2µM*	10µM*
Cc1ccc2c(c1)N(CC(=O)NC1CCCc3ccccc31)C(=O)CO2 (stereo unspecified)	16µM*	1%	i	0%	-3%	-7%
CC(C)c1ccc2occ(CC(=O)N(Cc3ccc(F)cc3)C3CCS(=O)(=O)C3)c2c1 (stereo unspecified)	i	.	?	.	.	.
Cc1c(C(=O)OC(C)C)[nH]c2c1C(=O)CC(C)(C)C2	i	6%	i	?	0%	6%
O=C(O)CN1CCN(Cc2ccccc2Cl)C1=O	i	3%	i	12%	-1%	-12%
COc1ccc(-n2ccnc2SCC(=O)Nc2cc(C)on2)cc1	?	2%	i	-25%	15%	?
C=CCNC(=O)/C(C#N)=C/c1c(C)nn(-c2ccc(Cl)cc2)c1Cl	i	?	i	?	?	?
Cc1ccc(Sc2c(C)nn(C(=O)c3ccc(Br)cc3)c2C)cc1	i	.	i	.	.	.
COC(=O)CCN1CCN(S(=O)(=O)c2ccc3c(c2)OCCO3)CC1	?	7%	i	8%	1%	-4%
O=C(NCCO)c1cc2c(s1)CCC2	i	-21%	i	-2%	0.25µM*	?
CCn1c(COc2cccc(OC)c2)nnc1SCC(=O)Nc1cc(OC)ccc1OC	?	3%	i	4%	5%	-7%
COc1cccc(-c2cnc3c(NC(C)=O)cc(-c4ccccc4OC)cn23)c1	i	?	i	?	.	.
C=CCC(C#Cc1ccccc1)[N+](C)(C)CC=C (stereo unspecified)	i	-8%	?	-3%	28%	5%
CCC(=O)NC(C)C(c1cccs1)N1CCN(c2ccccc2)CC1 (stereo unspecified)	i	5%	i	10%	-6%	8%
CCn1c2ccccc2c2cc(NC(=O)c3cc(OC)c(OC)c(OC)c3)ccc21	?	0.82µM*	0.58µM*	1.5µM*	?	0.82µM*
COc1ccccc1NS(=O)(=O)c1cc(NC(=O)c2ccc(Cl)nc2)ccc1N1CCCC1	4.1µM*	-2%	i	-4%	11%	8%
Brc1ccc(CNc2ccc3ncccc3c2)cc1	?	-10%	?	-10%	15µM*	-5%
COc1ccc(CN2C(=O)c3cccnc3C2Nc2ccc(OC)c(Cl)c2)cc1 (stereo unspecified)	15µM*	7%	i	-2%	0%	13%
SMILES	KB-V1 cytotox	HT1080NT lethal	KB-3-1 cytotox	HT1080 IDH1KD tx	MCF10A rereplic	SW480 rerep
CCCCNC(=S)NCC(c1ccccc1)c1c[nH]c2ccccc12 (stereo unspecified)	?	?	i	?	?	?
Cc1ccc2ccccc2c1C(O)c1ncc(-c2ccccc2)[nH]1 (stereo unspecified)	i	-22%	i	-13%	.	.
CCCCOc1ccc(CC(=O)NOC)cc1	i	.	i	.	.	.
Cc1cc(C)nc(N2CCCC(C(=O)NCCc3ccc(F)cc3)C2)n1 (stereo unspecified)	18µM*	7%	i	-11%	3%	-1%
Cc1cccc(Nc2nc(N)c(C#N)c(CC#N)c2C#N)c1	i	-10%	i	-9%	?	-2%
O=C(Cc1ccccc1)Nc1nnc(SCC(=O)NC2CCCC2)s1	i	-10%	i	-17%	-1%	-3%
CCC(C)n1c(SCc2ccccc2)nc2ccsc2c1=O (stereo unspecified)	10µM*	-4%	?	1%	?	107%
Cc1ccc(-n2nc3ccc(NC(=O)c4cccc([N+](=O)[O-])c4C)cc3n2)cc1	?	?	i	?	13µM*	?
Brc1cccc(-c2nnc(SCc3ccon3)n2-c2ccccc2)c1	?	-2%	i	-21%	-6%	1%
Cc1ccccc1OCC(=O)Nc1ccc(N2CCN(S(C)(=O)=O)CC2)cc1	3.7µM*	14%	i	11%	9%	-1%
CC1=NN(c2ccccc2)C(=O)/C1=C\c1cn(CCC#N)nc1-c1ccc(Cl)cc1	i	0%	i	-6%	1%	-37%
COc1ccc(Cl)cc1NC(=O)Nc1ccc(Br)cn1	i	?	i	18µM*	1%	?
O=C(c1cc(C(=O)NCCc2ccccc2)c(=O)n(CCc2ccccc2)c1)c1cc(Cl)ccc1O	2.3µM*	-15%	?	?	12%	8%
O=C(CCN1C(=O)C2C3C=CC(C3)C2C1=O)N1CCN(c2ccccn2)CC1 (stereo unspecified)	i	-4%[9.24 µM]	i	0%	1%	7%
O=C1c2[nH]nc(-c3ccccc3O)c2C(c2cccc(Cl)c2)N1Cc1ccco1 (stereo unspecified)	15µM*	?	?	?	7.3µM*	?
